Experimental data as given in the supplement of paper PMC11732987, “Enantioselective OTUD7B fragment discovery through chemoproteomics screening and high-throughput optimisation” (Communications Chemistry, 2025).

What was measured:
Assay in all cases: log2 ratio of Biotin-Ahx-Ub-VS probe labelling (fragment/DMSO); higher = less target engagement (more negative = stronger competition), active = hit call of the paper (q ≤ 0.05, log2 ratio ≤ -1)
Conditions in all cases: compound concentration: 200 uM; treatment time: 3 h
[1] = biological target: T1, USP19 (UniProt O94966)
T1 sequence (whole entry): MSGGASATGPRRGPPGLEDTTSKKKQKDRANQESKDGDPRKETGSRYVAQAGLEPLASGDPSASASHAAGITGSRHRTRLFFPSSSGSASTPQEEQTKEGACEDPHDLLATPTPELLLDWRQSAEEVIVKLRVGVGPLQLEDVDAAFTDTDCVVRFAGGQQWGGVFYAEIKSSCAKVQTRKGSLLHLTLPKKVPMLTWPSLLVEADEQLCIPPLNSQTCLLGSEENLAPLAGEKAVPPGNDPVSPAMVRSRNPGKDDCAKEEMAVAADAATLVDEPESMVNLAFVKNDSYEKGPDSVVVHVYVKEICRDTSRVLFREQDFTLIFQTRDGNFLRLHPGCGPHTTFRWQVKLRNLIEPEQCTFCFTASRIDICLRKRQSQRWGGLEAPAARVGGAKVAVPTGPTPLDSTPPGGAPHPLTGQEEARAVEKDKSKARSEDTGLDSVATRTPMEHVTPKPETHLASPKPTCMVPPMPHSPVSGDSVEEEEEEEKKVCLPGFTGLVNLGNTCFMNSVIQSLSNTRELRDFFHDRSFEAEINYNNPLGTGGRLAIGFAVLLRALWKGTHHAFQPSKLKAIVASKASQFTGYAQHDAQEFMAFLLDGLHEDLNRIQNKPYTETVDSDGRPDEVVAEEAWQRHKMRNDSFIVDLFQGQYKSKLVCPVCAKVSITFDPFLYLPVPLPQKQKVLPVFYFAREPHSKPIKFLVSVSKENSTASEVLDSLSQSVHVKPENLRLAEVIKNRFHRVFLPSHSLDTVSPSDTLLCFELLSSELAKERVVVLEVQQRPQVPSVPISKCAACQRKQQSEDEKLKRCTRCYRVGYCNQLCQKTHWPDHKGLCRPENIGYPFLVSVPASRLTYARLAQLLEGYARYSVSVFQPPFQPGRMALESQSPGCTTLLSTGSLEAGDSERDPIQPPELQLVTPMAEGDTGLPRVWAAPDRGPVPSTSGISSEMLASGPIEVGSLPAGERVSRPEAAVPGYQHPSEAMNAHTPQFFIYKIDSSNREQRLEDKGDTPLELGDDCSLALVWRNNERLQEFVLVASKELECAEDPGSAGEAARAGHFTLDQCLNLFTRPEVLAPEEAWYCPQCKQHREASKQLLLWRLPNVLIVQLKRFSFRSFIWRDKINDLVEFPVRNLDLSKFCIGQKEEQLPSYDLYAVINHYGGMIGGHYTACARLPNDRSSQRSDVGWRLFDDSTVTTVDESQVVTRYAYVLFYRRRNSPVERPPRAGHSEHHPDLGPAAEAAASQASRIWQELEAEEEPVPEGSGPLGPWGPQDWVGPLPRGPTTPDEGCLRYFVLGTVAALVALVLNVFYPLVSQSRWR
Summary of the method: (§1)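 Average log2 ratios of fragment over vehicle were obtained by unpaired t-test from global-median-normalised Spectronaut label-free quantities. Proteins with ≥2 unique peptides were included. HEK293T lysate (495 µg per sample) was treated in triplicate with fragment at 200 µM or vehicle for 3 h, then with Biotin-Ahx-Ub-VS at 0.5 µM final for 1 h, and labelled DUBs were NeutrAvidin-enriched and run by diaPASEF LC-MS/MS.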

[2] = biological target: USP24 (UniProt Q9UPU5)
Summary of the method: as §1

[3] = biological target: T2, USP25 (UniProt Q9UHP3)
T2 sequence (whole entry): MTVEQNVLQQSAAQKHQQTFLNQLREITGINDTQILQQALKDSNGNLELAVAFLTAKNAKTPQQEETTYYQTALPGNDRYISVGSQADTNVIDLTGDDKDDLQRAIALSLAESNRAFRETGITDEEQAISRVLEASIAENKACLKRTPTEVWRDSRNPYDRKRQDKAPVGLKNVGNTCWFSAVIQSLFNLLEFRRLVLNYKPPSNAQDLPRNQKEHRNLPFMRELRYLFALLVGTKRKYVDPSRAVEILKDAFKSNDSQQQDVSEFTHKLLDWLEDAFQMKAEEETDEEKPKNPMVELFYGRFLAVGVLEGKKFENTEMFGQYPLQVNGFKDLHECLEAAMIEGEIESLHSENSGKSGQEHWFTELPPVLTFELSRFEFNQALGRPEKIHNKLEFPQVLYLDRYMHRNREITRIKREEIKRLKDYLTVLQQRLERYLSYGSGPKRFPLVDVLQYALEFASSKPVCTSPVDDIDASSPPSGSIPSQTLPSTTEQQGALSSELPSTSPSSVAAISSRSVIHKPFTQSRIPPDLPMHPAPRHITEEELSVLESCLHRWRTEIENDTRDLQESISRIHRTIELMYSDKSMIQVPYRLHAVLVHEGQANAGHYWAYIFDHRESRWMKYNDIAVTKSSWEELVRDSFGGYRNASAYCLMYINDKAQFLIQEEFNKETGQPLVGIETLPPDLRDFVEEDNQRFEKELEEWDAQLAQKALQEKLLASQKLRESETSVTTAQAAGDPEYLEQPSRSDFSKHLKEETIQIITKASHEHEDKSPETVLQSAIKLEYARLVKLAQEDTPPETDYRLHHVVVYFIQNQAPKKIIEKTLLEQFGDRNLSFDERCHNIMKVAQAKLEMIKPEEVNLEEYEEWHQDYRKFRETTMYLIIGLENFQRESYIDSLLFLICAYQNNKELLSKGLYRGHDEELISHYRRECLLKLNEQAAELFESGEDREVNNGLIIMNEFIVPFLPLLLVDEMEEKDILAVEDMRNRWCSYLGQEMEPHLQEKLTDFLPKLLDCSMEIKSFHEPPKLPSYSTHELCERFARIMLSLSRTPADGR
Summary of the method: as §1

[4] = biological target: T3, USP28 (UniProt Q96RU2)
T3 sequence (whole entry): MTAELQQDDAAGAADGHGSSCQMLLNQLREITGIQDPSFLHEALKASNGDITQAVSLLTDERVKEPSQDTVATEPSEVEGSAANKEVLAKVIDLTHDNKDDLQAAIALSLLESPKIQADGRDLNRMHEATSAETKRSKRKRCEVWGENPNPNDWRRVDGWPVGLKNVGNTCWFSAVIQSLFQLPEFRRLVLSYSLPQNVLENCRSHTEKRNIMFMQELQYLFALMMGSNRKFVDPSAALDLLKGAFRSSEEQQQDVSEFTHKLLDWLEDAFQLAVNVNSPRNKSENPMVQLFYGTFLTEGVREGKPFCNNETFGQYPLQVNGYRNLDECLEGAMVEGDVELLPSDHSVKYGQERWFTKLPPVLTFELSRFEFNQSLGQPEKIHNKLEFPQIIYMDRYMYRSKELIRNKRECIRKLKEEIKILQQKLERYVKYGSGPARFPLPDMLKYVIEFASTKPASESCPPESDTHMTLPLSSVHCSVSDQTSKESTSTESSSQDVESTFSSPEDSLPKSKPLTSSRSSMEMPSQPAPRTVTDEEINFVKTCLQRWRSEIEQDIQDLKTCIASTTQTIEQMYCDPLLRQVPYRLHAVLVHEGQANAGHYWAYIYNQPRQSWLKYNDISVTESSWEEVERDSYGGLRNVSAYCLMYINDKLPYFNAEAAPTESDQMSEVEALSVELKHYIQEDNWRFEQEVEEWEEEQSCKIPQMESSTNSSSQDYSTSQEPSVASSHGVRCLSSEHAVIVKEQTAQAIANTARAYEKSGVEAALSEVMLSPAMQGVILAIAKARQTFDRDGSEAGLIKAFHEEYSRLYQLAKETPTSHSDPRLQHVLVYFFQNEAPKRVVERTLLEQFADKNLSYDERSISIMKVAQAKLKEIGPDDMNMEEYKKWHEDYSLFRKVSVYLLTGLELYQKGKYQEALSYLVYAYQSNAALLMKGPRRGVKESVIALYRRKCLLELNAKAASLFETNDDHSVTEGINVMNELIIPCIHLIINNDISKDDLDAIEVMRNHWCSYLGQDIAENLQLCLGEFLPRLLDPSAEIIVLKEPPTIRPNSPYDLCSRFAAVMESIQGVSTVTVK
Summary of the method: as §1

Measured: log2 ratio of Biotin-Ahx-Ub-VS probe labelling

Chain of USP24 (Q9UPU5 whole entry): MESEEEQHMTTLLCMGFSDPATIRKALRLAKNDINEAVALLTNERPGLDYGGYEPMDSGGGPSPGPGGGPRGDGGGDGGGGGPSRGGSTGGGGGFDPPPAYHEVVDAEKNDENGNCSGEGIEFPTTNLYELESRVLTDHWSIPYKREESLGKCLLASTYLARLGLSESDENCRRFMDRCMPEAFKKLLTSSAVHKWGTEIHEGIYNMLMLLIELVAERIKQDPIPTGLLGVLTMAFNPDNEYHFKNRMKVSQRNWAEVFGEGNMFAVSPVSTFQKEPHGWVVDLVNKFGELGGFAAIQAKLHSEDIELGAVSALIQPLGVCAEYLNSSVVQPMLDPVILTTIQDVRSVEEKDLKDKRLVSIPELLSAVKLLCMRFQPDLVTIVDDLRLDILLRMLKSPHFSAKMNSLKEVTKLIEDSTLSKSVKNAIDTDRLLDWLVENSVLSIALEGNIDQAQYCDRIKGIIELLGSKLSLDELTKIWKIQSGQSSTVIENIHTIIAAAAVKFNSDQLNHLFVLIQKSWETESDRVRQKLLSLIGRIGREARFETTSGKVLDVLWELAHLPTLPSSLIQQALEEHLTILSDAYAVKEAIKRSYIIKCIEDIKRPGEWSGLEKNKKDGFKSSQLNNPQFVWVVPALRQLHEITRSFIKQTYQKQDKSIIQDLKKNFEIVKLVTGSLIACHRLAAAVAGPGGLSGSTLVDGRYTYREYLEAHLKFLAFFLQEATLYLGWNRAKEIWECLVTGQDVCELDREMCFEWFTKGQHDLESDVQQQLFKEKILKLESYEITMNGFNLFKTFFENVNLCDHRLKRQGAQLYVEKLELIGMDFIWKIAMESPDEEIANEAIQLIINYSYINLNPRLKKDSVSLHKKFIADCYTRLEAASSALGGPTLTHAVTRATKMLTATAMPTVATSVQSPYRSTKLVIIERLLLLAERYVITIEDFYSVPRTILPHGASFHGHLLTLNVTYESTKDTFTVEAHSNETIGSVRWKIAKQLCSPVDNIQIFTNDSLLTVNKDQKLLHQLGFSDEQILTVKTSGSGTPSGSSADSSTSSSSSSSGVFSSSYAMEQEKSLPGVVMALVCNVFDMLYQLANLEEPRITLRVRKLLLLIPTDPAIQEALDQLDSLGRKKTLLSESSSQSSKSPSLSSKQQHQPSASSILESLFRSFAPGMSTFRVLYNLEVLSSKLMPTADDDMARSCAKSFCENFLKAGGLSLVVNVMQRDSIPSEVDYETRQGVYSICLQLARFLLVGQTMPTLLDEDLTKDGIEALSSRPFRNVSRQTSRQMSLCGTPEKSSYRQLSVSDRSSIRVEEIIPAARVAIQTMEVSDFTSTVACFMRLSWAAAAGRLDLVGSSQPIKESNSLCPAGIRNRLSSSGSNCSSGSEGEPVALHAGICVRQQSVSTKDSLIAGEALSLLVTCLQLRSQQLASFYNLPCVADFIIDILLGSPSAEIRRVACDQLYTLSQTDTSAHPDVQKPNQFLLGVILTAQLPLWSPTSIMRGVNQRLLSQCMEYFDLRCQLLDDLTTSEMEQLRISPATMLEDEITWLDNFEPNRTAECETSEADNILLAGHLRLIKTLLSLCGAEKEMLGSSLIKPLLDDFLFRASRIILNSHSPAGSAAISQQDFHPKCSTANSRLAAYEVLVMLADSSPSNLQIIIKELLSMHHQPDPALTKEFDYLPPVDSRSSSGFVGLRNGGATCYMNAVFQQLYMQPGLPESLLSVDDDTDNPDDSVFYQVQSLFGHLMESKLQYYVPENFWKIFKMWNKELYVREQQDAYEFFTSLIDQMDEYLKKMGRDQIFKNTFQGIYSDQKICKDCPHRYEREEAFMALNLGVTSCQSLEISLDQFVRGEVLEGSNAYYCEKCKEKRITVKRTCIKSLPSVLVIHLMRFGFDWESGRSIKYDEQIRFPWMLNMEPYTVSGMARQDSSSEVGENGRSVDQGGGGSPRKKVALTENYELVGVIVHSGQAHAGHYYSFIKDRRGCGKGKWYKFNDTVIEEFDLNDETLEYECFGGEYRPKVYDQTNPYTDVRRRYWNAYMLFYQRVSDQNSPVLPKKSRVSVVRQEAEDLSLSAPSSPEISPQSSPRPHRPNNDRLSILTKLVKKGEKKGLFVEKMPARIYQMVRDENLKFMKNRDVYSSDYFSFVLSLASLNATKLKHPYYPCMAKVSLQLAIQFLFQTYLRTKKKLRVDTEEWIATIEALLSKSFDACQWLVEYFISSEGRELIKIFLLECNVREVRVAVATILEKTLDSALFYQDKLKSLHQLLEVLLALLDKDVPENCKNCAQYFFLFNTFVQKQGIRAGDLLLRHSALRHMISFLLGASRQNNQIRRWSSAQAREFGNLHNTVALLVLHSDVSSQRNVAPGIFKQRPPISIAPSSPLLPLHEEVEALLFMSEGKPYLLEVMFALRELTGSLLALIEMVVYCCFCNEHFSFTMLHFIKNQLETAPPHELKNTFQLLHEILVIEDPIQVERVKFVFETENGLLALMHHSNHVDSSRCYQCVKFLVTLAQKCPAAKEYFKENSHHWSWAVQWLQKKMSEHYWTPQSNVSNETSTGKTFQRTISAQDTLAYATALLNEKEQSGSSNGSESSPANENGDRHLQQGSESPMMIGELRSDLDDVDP

O=C(CCl)NCC1(c2ccccc2)CC1
inactive: [1] -0.058 | [2] -0.208 | [3] -0.366 | [4] -0.447
